Screens (PubChem BioAssay)
Coupling enz: counter-screen for Giardia aldolase inhibitors: coupling enzyme system. activity change, negative = inhibition, % at 58.2 µM, hits read low. 0.67% of 290,000 active. coupling enzyme system counterscreen, AmpLite Red fluorescence; in the data active = activity change below about -30%
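Compounds tested against the coupling enzymes alone at 57.5 uM final; readout was AmpLite Red fluorescence (525/598 nm) after 20 min at RT.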
RORgamma inh: ROR gamma (mouse) transcription inhibition; P51450; Drosophila S2 Gal4-RORgamma UAS-luciferase reporter, 20 h; Potency, µM (top dose mostly 53.6 µM), for the others: at the top dose activity change, negative = inhibition, usual class: inhibitors; 5.4% of 310,000 active; also: potency is read from the fitted curve at half-maximal effect; nearly all actives have a fitted effect of over 60% in size
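Compounds are pin-transferred onto Drosophila Schneider cells expressing a copper-inducible Gal4–ROR gamma transactivation domain fusion. After 1 hr, copper sulfate is added to 700 uM final; luciferase is read 20 hr later.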
TrxR1 inh: blocks rat thioredoxin reductase 1 | O89049 | recombinant rTrxR1, NADPH fluorescence consumption, selenite substrate | Potency, µM (highest dose often 114 µM), inactives show at the highest dose activity change, negative = inhibition, actives largely listed as inhibitors | 1% of 390,000 active | AID 588453; also: potency is read from the fitted curve at half-maximal effect; nearly all actives have a fitted effect of over 65% in size
Target sequence (O89049 whole entry, looked up): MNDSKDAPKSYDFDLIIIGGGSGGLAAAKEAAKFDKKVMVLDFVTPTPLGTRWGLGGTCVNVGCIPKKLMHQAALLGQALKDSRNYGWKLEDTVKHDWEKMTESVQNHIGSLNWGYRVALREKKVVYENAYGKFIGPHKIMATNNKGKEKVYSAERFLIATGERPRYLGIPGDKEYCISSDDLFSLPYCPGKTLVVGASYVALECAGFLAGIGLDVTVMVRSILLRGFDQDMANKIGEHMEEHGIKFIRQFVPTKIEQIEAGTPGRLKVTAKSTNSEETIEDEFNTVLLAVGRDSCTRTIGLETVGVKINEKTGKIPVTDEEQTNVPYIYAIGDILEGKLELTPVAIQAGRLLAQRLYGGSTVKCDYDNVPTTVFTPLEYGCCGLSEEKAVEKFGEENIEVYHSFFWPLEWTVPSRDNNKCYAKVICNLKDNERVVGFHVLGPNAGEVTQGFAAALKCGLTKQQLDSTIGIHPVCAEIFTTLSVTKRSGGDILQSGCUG
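Rat TrxR1 (90 nM in the dispensed reagent) was pre-reduced with 400 uM NADPH for 5 min at room temperature, then incubated with compound for 15 min. After 400 uM selenite was added, NADPH fluorescence (Ex 340/Em 450 nm) was followed for 8 min.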
GALK inhibitor: galactokinase (human) inhibition; Purified GALK, Kinase-Glo residual ATP luminescence; Potency, µM (titrated, usually from 57.5 µM), without a hit: top-dose activity change, negative = inhibition, usual class: inhibitors; 0.007% of 270,000 active; AID 1868; also: potency is read from the fitted curve at half-maximal effect
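Compounds were pin-transferred into ATP buffer (35 uM final), then GALK plus galactose (5 nM, 100 uM final) was added. After 1 h at room temperature, Kinase-Glo Plus was added and luminescence read after 10 min.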
TrxR1 substrate: is turned over as a substrate by rat TrxR1; AID 588456; 0.01% of 390,000 active; Potency, µM (doses to about 114 µM), for the others: at the highest dose activity change, negative = substrate turnover; purified TrxR1 substrate turnover, NADPH consumption readout; O89049; also: potency is read from the fitted curve at half-maximal effect; nearly all actives have a fitted effect of over 50% in size
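Rat TrxR1, dispensed at 90 nM, was prereduced with 400 uM NADPH (final) for 5 min at ~22 deg C, then incubated with compound 15 min before 400 uM selenite. A first-read NADPH fluorescence drop versus no-compound background flagged substrates.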
Gal4-VP16 FLuc: inhibits Gal4-VP16 luciferase reporter, ROR gamma counter-screen; Drosophila S2 Gal4-VP16 UAS-luciferase, luminescence, 20 h; Potency, µM (titrated, usually from 53.6 µM), without a hit: at the highest dose activity, negative = inhibition, most hits filed as inhibitors; 3.5% of 310,000 active; AID 2546;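 also: Gal4-VP16 expression switched on by copper sulfate through the metallothionein promoter; potency is read from the fitted curve at half-maximal effect; nearly all actives have a fitted effect of over 50% in size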
* hit, by the source's call; ? = inconclusive; nt = not tested or not shown; [ ] = dose if it differs, or a comment. Only some compounds are listed: those with a hit (about 5.9% of all), similar ones and a draw of the others. Unless noted, calls follow the shape of the dose curve; as a rule, active = well fitted curve in the direction sought with a large enough effect; inconclusive = small, poorly fitted or top-dose-only effect, or another doubt; inactive = no such curve, though single readings can be large; an effect the other way counts as inactive or inconclusive. % is scaled to controls: 0 for no effect and ±100 for the full control effect.

SMILES | Coupling enz | RORgamma inh | TrxR1 inh | GALK inhibitor | TrxR1 substrate | Gal4-VP16 FLuc
NC(=NCCc1c[nH]c2ccccc12)NS(=O)(=O)c1ccc2ccccc2c1 | -36* | -5% | -13% | 1% | -14% | -16%
O=c1c2cc(N3CCOCC3)ccc2[nH]c(=S)n1Cc1cccc(Cl)c1 | -1 | 3.5µM* | 0% | -3% | 15% | 5.6µM*
Cc1c(NC(=O)C2C3C=CC(C3)C2C(=O)O)c(=O)n(-c2ccccc2)n1C (stereo not given) | 4 | -12% | 25% | 0% | 14% | 2%
O=C(/C=C\c1ccccc1OC(=O)c1ccccc1F)c1cc2ccccc2o1 | 0 | ? | -13%[57.1 µM] | -4% | -8% | 0.32µM*
COc1cccc(CNC(=O)COC(=O)/C(C#N)=C/c2ccc(N(C)C)cc2)c1 | nt | nt | 9% | nt | 2% | nt
Cc1nc2ccc(NC(=S)NCCCO)cc2nc1C | -30* | 2% | 7%[57.1 µM] | 6% | 13%[57.1 µM] | -19%
CC(C(O)c1cc(=O)c(OCc2ccccc2)co1)[N+](=O)[O-] (stereo not given) | nt | nt | -3% | nt | 1% | nt
CCCN(CCC)S(=O)(=O)c1ccc(C(=O)Nc2ccc(OCC(=O)N3CCOCC3)cc2)cc1 | 1 | -32% | -1% | 1% | -2% | ?
COC(=O)c1ccc(-c2nc3ccccc3[nH]2)cc1 | 1 | -33% | 56µM* | 5% | 926% | ?
O=C(Nc1ccccc1)Nc1scc2c1c(=O)oc1ccccc12 | -3 | -9% | 36% | 4% | 4% | 9%
Cc1cc(C(=O)Nc2nc3ccc(Cl)cc3s2)nn1C | 0 | ? | 6%[57.1 µM] | 3% | 12% | -14%
Cc1ccnc(-n2c(C)cc(C=O)c2C)c1 | 2 | -13% | 6% | 5% | 4% | -22%
O=S(=O)(c1ccc(NC(=S)N/N=C/c2cccc(Oc3ccccc3)c2)cc1)N1CCOCC1 | -1 | 0.89µM* | -16%[57.1 µM] | -1% | 1%[57.1 µM] | -7%
CCC(=O)N/C(N)=N/c1nc(C)c2cc(C)c(C)cc2n1 | -6 | 1µM* | 12%[57.1 µM] | -2% | 5% | 3%
O=c1[nH]cnc2scc(-c3ccc(Br)cc3)c12 | 0 | -7% | 30% | -1% | 3% | 2%
CN(Cc1ccccc1)C(=O)c1[nH]cnc1C(=O)N[C@@H](CCCCNC(=O)OC(C)(C)C)C(=O)OC(C)(C)C | -9 | 7.1µM* | 17%[57.1 µM] | 1% | -8%[57.1 µM] | ?
COc1cc2c(cc1OC)CN(Cc1nc3ccsc3c(=O)[nH]1)CC2 | -43* | ? | -13% | 0% | 9% | 2%
CCN1CCN(Cc2c(O)ccc3c2O/C(=C\C=C\c2ccccc2)C3=O)CC1 | -3 | 32% | 14% | -5% | 7%[11.4 µM] | -21%
Cc1cc([N+](=O)[O-])ccc1NC(=O)CCC(=O)N1CCCCCC1 | 0 | -17% | 26% | 0% | 4% | 8%
CCOc1ccc(OCc2ccc(C(=O)N/N=C(\C)c3ccccn3)cc2)cc1 | 1 | 0.11µM* | -2%[57.1 µM] | -1% | -5%[57.1 µM] | 5%
COc1cccc2sc(Nc3nc4ccc(NC(C)=O)cc4s3)nc12 | -3 | 14% | 31% | 0% | 88% | -12%
Cc1nc(NC(=O)c2ccccc2)sc1-c1csc(NCc2ccco2)n1 | -3 | 20µM* | -2% | -2% | -3%[57.1 µM] | ?
O=S(=O)(NCc1ccc(Cl)cc1)c1ccc(Cl)nc1 | 2 | 6% | 4% | -3% | 1% | -4%
NC(=S)N1CCCc2ccccc21 | 0 | 6.3µM* | 7% | -1% | 7% | ?
CCCCn1nc(C(=O)NNC(=O)c2ccncc2)c2ccccc2c1=O | nt | 3% | -16% | 0% | -7% | -5%
SMILES | Coupling enz | RORgamma inh | TrxR1 inh | GALK inhibitor | TrxR1 substrate | Gal4-VP16 FLuc
O=C(Nc1ccc(Cl)cc1)c1nc[nH]c1C(=O)NCc1ccccc1 | nt | nt | 4% | nt | 4% | nt
Cc1cc(=O)oc2cc(OC(=O)c3ccccc3)ccc12 | 0 | 1% | 9% | -1% | 17% | -14%
O=C1CCCC2=C1C(c1ccc(O)cc1)c1c(ccc3ccccc13)N2 (stereo not given) | 0 | -1% | -4%[57.1 µM] | 9% | 47%[57.1 µM] | 7%
COc1ccc(C(=O)CC(=O)C(=O)Nc2ccc([N+](=O)[O-])cc2C)cc1 | 1 | 5.6µM* | -12%[57.1 µM] | -4% | -11% | 11µM*
Cc1ccc(C(=O)CSc2nnc3ccccn23)c(C)c1 | 3 | ? | 15%[57.1 µM] | -3% | 3%[57.1 µM] | -8%[10 µM]
Cc1cc(O)c(C(=O)/C=C/c2ccc(Cl)cc2)c(=O)o1 | -13 | 15% | -20%[57.1 µM] | -4% | 1%[57.1 µM] | -17%
Cc1cc(C)c[n+](C2=C([O-])c3ccccc3C(=O)/C2=N\S(=O)(=O)c2cccs2)c1 | 0 | 32% | 16% | -3% | 4% | -2%
COc1ccc(N2CC(C(=O)Nc3ccc(F)cc3F)CC2=O)cc1 (stereo not given) | -1 | -6% | 12% | 2% | -2% | 23%
CCc1cccc(NC(=O)CCN2C(=O)c3ccccc3Sc3ncccc32)c1 | nt | nt | 18µM* | nt | -1% | nt
Cc1cccc(C)c1N1CC(c2nc3ccccc3n2CC(=O)OC(C)C)CC1=O (stereo not given) | nt | nt | 1% | nt | 2% | nt
CC1=NN(Cc2ccccc2)C(=O)C1C(c1ccc(Cl)cc1)C(C#N)C#N (stereo not given) | 4 | 31% | 25µM* | 0% | -9% | -1%
CCN1CNC(=S)N(c2ccccc2OC)C1 | 0 | -23% | -2%[57.1 µM] | 0% | 7%[57.1 µM] | 0%
O=C(COc1ccc(F)cc1)c1c(O)cc(O)cc1O | 1 | 2µM* | 7.1µM* | 0% | -10% | ?
CC(C)Cn1c(-c2ccccc2)nc(=S)c2c1CCCC2 | -2 | 20µM* | -22% | -2% | -10% | -16%
CC(C)(C)c1ccc(-c2nnc(NC(=O)c3ccccc3)s2)cc1 | -1 | 7.9µM* | 34% | -1% | 10% | ?
O=[N+]([O-])c1ccc(-[n+]2ccc3ccccc3c2)c([N+](=O)[O-])c1 | nt | nt | 0.89µM* | nt | -7% | nt
Cc1ccc(S(=O)(=O)c2c(C)nn(-c3ccccc3)c2OC(=O)c2ccco2)cc1 | 12 | -1%[10 µM] | ? | -1% | -6% | -6%
CC1CCN(c2ccccc2NC(=S)NC(=O)c2cccs2)CC1 | 0 | 2.2µM* | 8% | 2% | 7% | 6.3µM*
C/C(=N\NC(=S)Nc1c(C)cccc1C)c1cc2ccccc2o1 | -2 | 1µM* | 20% | 3% | 7% | 7.1µM*
COCCN(C(=S)Nc1ccccc1C)C(C)c1ccco1 (stereo not given) | 2 | ? | 24%[57.1 µM] | -2% | 7%[57.1 µM] | 7%
CC(=O)N1CCN(c2ccccc2NC(=O)c2cccs2)CC1 | nt | -31% | -6% | -3% | -9% | 3%
